This is part of a sample that, as a whole, favours compounds with a hit. Of some 83,000 tested, about 20% had one in any assay.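 Cell lines were cultured in 96-well plates, exposed to a single compound concentration, and assessed for percent growth 48 hours later.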 Unmarked numbers belong to inactive results. Active and inactive are the calls of the source. Rule for the calls: active = growth percent below 10; inactive = the rest.
What was measured:
Assay in all cases: NCI-60 one-dose screen, 48 h (100 = growth as untreated, 0 = no growth, -100 = all killed)
Settings in all cases: 10 µM unless noted
[1] = system: NCI-H23 lung
[2] = system: NCI-H226 lung
[3] = system: NCI-H322M lung
[4] = system: HOP-62 NSCLC
[5] = system: NCI-H460 lung
[6] = system: HOP-92 NSCLC
[7] = system: A549/ATCC NSCLC
[8] = system: 786-0 renal
[9] = system: COLO 205 colon

SMILES | growth [1] | growth [2] | growth [3] | growth [4] | growth [5] | growth [6] | growth [7] | growth [8] | growth [9]
O=C(Nc1ccc2c(c1)C(=O)c1ccccc1-2)c1ccccc1 | 95% | 97.6% | 101% | 44.3% | 87.4% | 82.1% | 100% | 52.1% | 97.8%
COc1cccc(C=Nc2cc(C(C)C)c(O)cc2C)c1O | 95.2% | 93% | 95.3% | 95% | 107% | 82.3% | 109% | 106% | 98.6%
COc1cccc(N2CCN(CC(=O)N3CCN(c4nnc(-c5ccc(Cl)cc5)c(-c5ccc(Cl)cc5)n4)CC3)CC2)c1 | 82.9% | 74.7% | 71.9% | 95.9% | 70.8% | 11.9% | -1.64% (active) | 79.4% | 78.6%
CCOC(=O)C(Br)=P(c1ccccc1)(c1ccccc1)c1ccccc1 | 109% | 104% | 99.4% | 114% | 116% | 101% | 106% | 103% | 103%
CC[C@@H](C)/C=C(C)/C=C/C(=O)c1c(O)c(-c2ccc(O)cc2)cn(OC2CC(=O)CCC(C)OC(=O)CC2O)c1=O (stereo partly specified) | 26.8% | 15.8% | 5.13% (active) | 7.07% (active) | -19.6% (active) | 57.7% | 17.9% | -6.82% (active) | 67.8%
COc1ccc(Oc2ccccc2NC(=O)CNC(=O)c2cccc3ccccc23)cc1 | 36.7% [5 µM] | 61.4% [5 µM] | 45.5% [5 µM] | 31.5% [5 µM] | 11.9% [5 µM] | 52.1% [5 µM] | 20.8% [5 µM] | 30.1% [5 µM] | -20% [5 µM] (active)
CC1CN(C2CCCCC2)C(=O)NC1=O (stereo unspecified) | 114% | 101% | 80.5% | 108% | 114% | 92% | 104% | 110% | 101%
O=C1C2C(C(=O)N1CC[Se][Se]CCN1C(=O)C3C(C1=O)[C@H]1C=C[C@@H]3C1)[C@H]1C=C[C@@H]2C1 (stereo partly specified) | -9.33% (active) | -46.9% (active) | 2.77% (active) | -80.1% (active) | -14.9% (active) | -74.4% (active) | -28.4% (active) | -84% (active) | -86.6% (active)
Cc1nn(-c2ccccc2)c2nc(N)c(C3=NCCO3)nc12 | 96.9% | 93.6% | 89.5% | 81.2% | 97.7% | 43.6% | 86.5% | 99.7% | 94.1%
Cc1cnc2nc(-c3ccc(N(C)C)cc3)cn2c1 | 93.2% | 102% | 110% | 99.5% | 114% | 104% | 95.5% | 91.5% | 120%
CCCCOP(=O)(OCCCC)C(C(=O)OCC)C(CC(=O)OCC)C(=O)OCC (stereo unspecified) | 134% | 99.1% | 107% | 104% | 109% | 48.4% | 103% | 106% | 107%
Nc1ccc2c(c1Br)Cc1ccccc1-2 | 92% | 104% | 114% | 97.8% | 102% | 76% | 86% | 107% | 99.2%
COc1ccc(-c2cnc(SCC(=O)Nc3ccc(-c4nc5ccccc5s4)cc3)n2-c2ccc(OC)cc2)cc1 | 101% | 105% | 102% | 106% | 110% | 93.6% | 101% | 102% | 112%
c1ccc(-c2n(Cc3ccc4ccccc4c3)cc[n+]2Cc2ccc3ccccc3c2)cc1 | -38.7% (active) | -9.03% (active) | 8.84% (active) | -44.8% (active) | -78.5% (active) | -69.6% (active) | 12.5% | -80.7% (active) | -79.1% (active)

Reference: PubChem BioAssay (NCI)
